In PubChem BioAssay (NCI):
Compounds without any hit were thinned out: in the full panel of roughly 79,000, 15% have a hit. Values without a mark were called inactive. Calls of active or inactive are those of the source. No stated cut-off is given here; in the data, active means growth inhibition above about 70%; inactive means the rest.

Key:
[1] = NCI Yeast Anticancer Drug Screen. Data for the rad52 strain (AID 147);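 further: 0% = growth of vehicle-treated control cultures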; details: S. cerevisiae rad52 mutant growth inhibition, active compounds read high
Procedure, shortened: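 Vehicle-treated cultures served as the reference for growth inhibition of compound-exposed yeast bearing a DNA repair mutation.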

[2] = NCI Yeast Anticancer Drug Screen. Data for the wt1 strain (AID 149);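 further: 0% = growth of vehicle-treated wt1 cultures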; details: S. cerevisiae wt1 strain (SPY 50644) growth inhibition, active compounds read high
Procedure, shortened: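 Using yeast strain wt1, compound-induced growth inhibition was determined against vehicle-treated cultures.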

[3] = NCI Yeast Anticancer Drug Screen. Data for the rad50EPP+ strain (AID 151);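 further: 0% = growth of vehicle-treated control cultures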; details: S. cerevisiae rad50 mutant strain, active compounds read high
Procedure, shortened: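 In this screen, rad50EPP+ yeast were exposed to compounds. Growth inhibition was scored against vehicle-treated controls.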

[4] = NCI Yeast Anticancer Drug Screen. Data for the mgt1 strain (AID 153); details: S. cerevisiae mgt1 mutant growth inhibition, active compounds read high
Procedure, shortened: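 mgt1 strain exposed; growth vs vehicle control recorded as inhibition.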

[5] = NCI Yeast Anticancer Drug Screen. Data for the rad50 strain (AID 155);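 further: 0% = growth of vehicle-only cultures of the same strain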; details: S. cerevisiae rad50 strain growth inhibition, active compounds read high
Procedure, shortened: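 Relative growth inhibition (compound vs vehicle) was measured in yeast with a defined repair-gene alteration.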

[6] = NCI Yeast Anticancer Drug Screen. Data for the mec2-1 strain (AID 157); details: S. cerevisiae mec2-1 strain, active compounds read high
Procedure, shortened: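 Vehicle-treated cultures served as reference for growth inhibition of compound-exposed mec2-1 yeast.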

[7] = NCI Yeast Anticancer Drug Screen. Data for the rad14 strain (AID 159);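 further: 0% = growth of vehicle-treated control cultures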; details: S. cerevisiae rad14 strain growth inhibition, active compounds read high
Procedure, shortened: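 Screen for anticancer potential: a yeast strain altered in DNA damage repair is grown with compound, and reduced growth is quantified against vehicle controls.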

[8] = NCI Yeast Anticancer Drug Screen. Data for the sgs1 mgt1 strain (AID 161);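 further: 0% = growth of cultures given vehicle only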; details: S. cerevisiae sgs1 mgt1 strain, active compounds read high
Procedure, shortened: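 Genetically altered yeast, compound exposure, growth inhibition relative to vehicle.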

[9] = NCI Yeast Anticancer Drug Screen. Data for the CLN2oe strain (AID 163);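 further: 0% = growth of vehicle-only control cultures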; details: S. cerevisiae CLN2oe strain, active compounds read high
Procedure, shortened: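 Inhibition relative to vehicle-treated yeast is reported. Cells: strain with genetic alteration in cell-cycle control, grown with compound.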

[10] = NCI Yeast Anticancer Drug Screen. Data for the cln2 rad14 strain (AID 165);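 further: 0% = growth equal to vehicle treated cultures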; details: S. cerevisiae cln2 rad14 strain, active compounds read high
Procedure, shortened: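 Each compound was tested on cln2 rad14 yeast. Inhibition of growth was calculated against vehicle-exposed controls.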

[11] = NCI Yeast Anticancer Drug Screen. Data for the bub3 strain (AID 167); details: S. cerevisiae bub3 mutant strain, active compounds read high
Procedure, shortened: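 Screening used yeast with an engineered genetic alteration affecting cell cycle control. Compound-exposed cultures were compared with vehicle cultures, and reduced growth was taken as inhibition.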

[12] = NCI Yeast Anticancer Drug Screen. Data for the wt2 strain (AID 169);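 further: 0% = growth of vehicle-treated yeast cultures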; details: S. cerevisiae wt2 strain growth inhibition, active compounds read high
Procedure, shortened: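 Inhibition of yeast growth was determined after compound treatment, normalised to controls receiving only vehicle.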

[13] = NCI Yeast Anticancer Drug Screen. Data for the mlh1 strain (AID 171);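 further: 0% = growth of vehicle-treated control cultures of the same strain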; details: S. cerevisiae mlh1 strain growth inhibition, active compounds read high
Procedure, shortened: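 Vehicle-normalised growth inhibition of a repair- or checkpoint-altered yeast strain following compound treatment.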

[14] = NCI Yeast Anticancer Drug Screen. Data for the sgs1 strain (AID 173);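 further: 0% = growth of vehicle-only control cultures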; details: S. cerevisiae sgs1 mutant, active compounds read high
Procedure, shortened: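 Screen format: yeast with repair or checkpoint alterations, compound exposure, growth read relative to vehicle.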

[15] = NCI Yeast Anticancer Drug Screen. Data for the mlh1 rad18 strain (AID 175); details: S. cerevisiae mlh1 rad18 strain growth inhibition, active compounds read high
Procedure, shortened: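 Vehicle-treated cultures served as the reference for growth inhibition in a yeast strain carrying DNA damage repair alterations exposed to each compound.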

[16] = NCI Yeast Anticancer Drug Screen. Data for the rad18 strain (AID 177); details: S. cerevisiae rad18 mutant growth inhibition, active compounds read high
Procedure, shortened: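 Test articles were incubated with altered yeast defective in DNA damage repair. Results are given as inhibition of growth versus vehicle.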

[17] = at 5.0 µM (retest, dose inferred, filed as 0.5)
[18] = at 50.0 µM (retest, dose inferred, filed as 5.0)

Compound: Oc1c2c(c(O)c3ccccc13)C1(N=N2)c2ccccc2Oc2ccccc21
- growth inhibition ([1]; at 1.2 µM): 20%
- growth inhibition ([1]; at 3.7 µM): 72% (active)
- growth inhibition ([1]; at 11.0 µM): 98% (active)
- growth inhibition ([1]; at 33.0 µM): 97% (active)
- growth inhibition ([1]; at 100.0 µM): 93% (active)
- growth inhibition ([2]; at 1.2 µM): 2%
- growth inhibition ([2]; at 3.7 µM): 34%
- growth inhibition ([2]; at 11.0 µM): 98% (active)
- growth inhibition ([2]; at 33.0 µM): 98% (active)
- growth inhibition ([2]; at 100.0 µM): 96% (active)
- growth inhibition ([3]; at 1.2 µM): 8%
- growth inhibition ([3]; at 3.7 µM): 54%
- growth inhibition ([3]; at 11.0 µM): 93% (active)
- growth inhibition ([3]; at 33.0 µM): 95% (active)
- growth inhibition ([3]; at 100.0 µM): 85% (active)
- growth inhibition ([4]; at 1.2 µM): 10%
- growth inhibition ([4]; at 3.7 µM): 47%
- growth inhibition ([4]; at 11.0 µM): 98% (active)
- growth inhibition ([4]; at 33.0 µM): 97% (active)
- growth inhibition ([4]; at 100.0 µM): 94% (active)
- growth inhibition ([5]; at 1.2 µM): 17%
- growth inhibition ([5]; at 3.7 µM): 82% (active)
- growth inhibition [5, 17]: 46%
- growth inhibition ([5]; at 11.0 µM): 98% (active)
- growth inhibition ([5]; at 33.0 µM): 94% (active)
- growth inhibition [5, 18]: 98% (active)
- growth inhibition ([5]; at 50.0 µM): 98.5% (active)
- growth inhibition ([5]; at 100.0 µM): 90% (active)
- growth inhibition ([6]; at 1.2 µM): 10%
- growth inhibition ([6]; at 3.7 µM): 44%
- growth inhibition [6, 17]: 31%
- growth inhibition ([6]; at 11.0 µM): 98% (active)
- growth inhibition ([6]; at 33.0 µM): 97% (active)
- growth inhibition [6, 18]: 98% (active)
- growth inhibition ([6]; at 50.0 µM): 98.7% (active)
- growth inhibition ([6]; at 100.0 µM): 94% (active)
- growth inhibition ([7]; at 1.2 µM): 17%
- growth inhibition ([7]; at 3.7 µM): 44%
- growth inhibition ([7]; at 11.0 µM): 98% (active)
- growth inhibition ([7]; at 33.0 µM): 96% (active)
- growth inhibition ([7]; at 100.0 µM): 92% (active)
- growth inhibition [8, 17]: 57%
- growth inhibition [8, 18]: 98% (active)
- growth inhibition ([8]; at 50.0 µM): 98.6% (active)
- growth inhibition ([9]; at 1.2 µM): 15%
- growth inhibition ([9]; at 3.7 µM): 39%
- growth inhibition ([9]; at 11.0 µM): 98% (active)
- growth inhibition ([9]; at 33.0 µM): 95% (active)
- growth inhibition ([9]; at 100.0 µM): 88% (active)
- growth inhibition [10, 17]: 19%
- growth inhibition [10, 18]: 97% (active)
- growth inhibition ([10]; at 50.0 µM): 92.2% (active)
- growth inhibition ([11]; at 1.2 µM): 8%
- growth inhibition ([11]; at 3.7 µM): 62%
- growth inhibition [11, 17]: 21%
- growth inhibition ([11]; at 11.0 µM): 98% (active)
- growth inhibition ([11]; at 33.0 µM): 96% (active)
- growth inhibition [11, 18]: 97% (active)
- growth inhibition ([11]; at 50.0 µM): 99% (active)
- growth inhibition ([11]; at 100.0 µM): 93% (active)
- growth inhibition ([12]; at 1.2 µM): 4%
- growth inhibition ([12]; at 3.7 µM): 49%
- growth inhibition ([12]; at 11.0 µM): 98% (active)
- growth inhibition ([12]; at 33.0 µM): 97% (active)
- growth inhibition ([12]; at 100.0 µM): 94% (active)
- growth inhibition ([13]; at 1.2 µM): 13%
- growth inhibition ([13]; at 3.7 µM): 43%
- growth inhibition ([13]; at 11.0 µM): 98% (active)
- growth inhibition ([13]; at 33.0 µM): 97% (active)
- growth inhibition ([13]; at 100.0 µM): 94% (active)
- growth inhibition ([14]; at 1.2 µM): 14%
- growth inhibition ([14]; at 3.7 µM): 81% (active)
- growth inhibition ([14]; at 11.0 µM): 98% (active)
- growth inhibition ([14]; at 33.0 µM): 98% (active)
- growth inhibition ([14]; at 100.0 µM): 95% (active)
- growth inhibition [15, 17]: 42%
- growth inhibition [15, 18]: 98% (active)
- growth inhibition ([15]; at 50.0 µM): 98% (active)
- growth inhibition ([16]; at 1.2 µM): 18%
- growth inhibition ([16]; at 3.7 µM): 74% (active)
- growth inhibition ([16]; at 11.0 µM): 98% (active)
- growth inhibition ([16]; at 33.0 µM): 96% (active)
- growth inhibition ([16]; at 100.0 µM): 92% (active)

Compound: CCN(CC)CCC(=O)Nc1ccc2sc3ccccc3c(=O)c2n1
- growth inhibition ([1]; at 1.2 µM): 33%
- growth inhibition ([1]; at 3.7 µM): 70% (active)
- growth inhibition ([1]; at 11.0 µM): 92% (active)
- growth inhibition ([1]; at 33.0 µM): 95% (active)
- growth inhibition ([1]; at 100.0 µM): 94% (active)
- growth inhibition ([2]; at 1.2 µM): -4%
- growth inhibition ([2]; at 3.7 µM): -2%
- growth inhibition ([2]; at 11.0 µM): 1%
- growth inhibition ([2]; at 33.0 µM): 10%
- growth inhibition ([2]; at 100.0 µM): 8%
- growth inhibition ([3]; at 1.2 µM): 25%
- growth inhibition ([3]; at 3.7 µM): 66%
- growth inhibition ([3]; at 11.0 µM): 89% (active)
- growth inhibition ([3]; at 33.0 µM): 94% (active)
- growth inhibition ([3]; at 100.0 µM): 94% (active)
- growth inhibition ([4]; at 1.2 µM): -1%
- growth inhibition ([4]; at 3.7 µM): -4%
- growth inhibition ([4]; at 11.0 µM): 5%
- growth inhibition ([4]; at 33.0 µM): 4%
- growth inhibition ([4]; at 100.0 µM): 3%
- growth inhibition ([5]; at 1.2 µM): 21%
- growth inhibition ([5]; at 3.7 µM): 53%
- growth inhibition [5, 17]: 6%
- growth inhibition ([5]; at 11.0 µM): 85% (active)
- growth inhibition ([5]; at 33.0 µM): 93% (active)
- growth inhibition [5, 18]: 90% (active)
- growth inhibition ([5]; at 50.0 µM): 70%
- growth inhibition ([5]; at 100.0 µM): 91% (active)
- growth inhibition ([6]; at 1.2 µM): 1%
- growth inhibition ([6]; at 3.7 µM): 3%
- growth inhibition [6, 17]: 4%
- growth inhibition ([6]; at 11.0 µM): 13%
- growth inhibition ([6]; at 33.0 µM): 24%
- growth inhibition [6, 18]: -1%
- growth inhibition ([6]; at 50.0 µM): -14.1%
- growth inhibition ([6]; at 100.0 µM): 20%
- growth inhibition ([7]; at 1.2 µM): -1%
- growth inhibition ([7]; at 3.7 µM): 5%
- growth inhibition ([7]; at 11.0 µM): 25%
- growth inhibition ([7]; at 33.0 µM): 34%
- growth inhibition ([7]; at 100.0 µM): 25%
- growth inhibition [8, 17]: -22%
- growth inhibition [8, 18]: -2%
- growth inhibition ([8]; at 50.0 µM): 31.8%
- growth inhibition ([9]; at 1.2 µM): 0%
- growth inhibition ([9]; at 3.7 µM): -13%
- growth inhibition ([9]; at 11.0 µM): -5%
- growth inhibition ([9]; at 33.0 µM): 6%
- growth inhibition ([9]; at 100.0 µM): 8%
- growth inhibition [10, 17]: 21%
- growth inhibition [10, 18]: 11%
- growth inhibition ([10]; at 50.0 µM): 21.4%
- growth inhibition ([11]; at 1.2 µM): -3%
- growth inhibition ([11]; at 3.7 µM): 4%
- growth inhibition [11, 17]: -20%
- growth inhibition ([11]; at 11.0 µM): -3%
- growth inhibition ([11]; at 33.0 µM): -2%
- growth inhibition [11, 18]: -2%
- growth inhibition ([11]; at 50.0 µM): 14.3%
- growth inhibition ([11]; at 100.0 µM): -5%
